Measured values as given in the supplement of paper PMC4954754.
± gives the uncertainty stated by the source.

These compounds were tested on HEK293T-Rex XBP1-RLuc (assay: XBP1-RLuc splicing reporter activation, triplicate, relative to 500 nM thapsigargin (% of thapsigargin); higher = stronger IRE1/XBP1s reporter activation). Conditions: 6.8 µM; 18 h; screen: confirmation.
Experimental: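 HEK293T-Rex cells stably expressing the ERSE-firefly luciferase (BiP promoter, ATF6-preferring) or XBP1-splicing Renilla luciferase (IRE1/XBP1s) reporter, 1536-well plates, compound at 6.8 µM for 18 hr at 37 °C; luminescence read […] and expressed as % activation = 100*(compound - median DMSO)/(median 500 nM thapsigargin - median DMSO). Primary screen was single-pass; confirmation screen in triplicate (mean ± SD).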

Compared with `CC(C)c1ccc(NC(=O)/C=C/c2ccco2)cc1`, `O=C(/C=C/c1ccccc1)Nc1ccc(Cl)cn1` is lower in “XBP1-RLuc splicing reporter activation” value: 4 ± 0.68 for the first, 1.96 ± 0.26 for the second.

Compared with `Cc1ccc(O)c(NC(=O)c2cc(CC(C)C)on2)c1`, `COc1cccc(C2=NOC(C(=O)Nc3cc(C)ccc3O)C2)c1` (stereo unspecified) is lower in “XBP1-RLuc splicing reporter activation” value: 30.2 ± 2.4 for the first, 14.1 ± 0.22 for the second.

First: COc1cccc(C(=O)Nc2nc3ccc(C)cc3s2)c1
Second: CCOc1cccc(C(=O)Nc2ccc(Br)cn2)c1
The “XBP1-RLuc splicing reporter activation” value of the first is higher: 5.6 ± 0.99 for the first, 2.81 ± 1.5 for the second.

Going from `O=C(NC(c1ccccc1)c1ccccc1)c1csc(-c2cnccn2)n1` to `Oc1ccc(-c2csc(-c3ccccc3)n2)cc1O`, the “XBP1-RLuc splicing reporter activation” value rises from 19 ± 0.61 to 31.3 ± 3.1.

First: Cc1cnc(NC(=O)c2sc3nc4c(C)cccc4cc3c2N)s1
Second: NC(=O)c1c(NC(=O)c2cccc3ccccc23)sc2c1CCC2
The “XBP1-RLuc splicing reporter activation” value of the first is higher: 32.6 ± 0.95 for the first, 9.06 ± 0.86 for the second.

`Cc1ccc(O)c(NC(=O)CCc2ccccc2)c1` and `Cc1ccc(O)c(NC(=O)CSc2ccccc2)c1` are within error of each other in “XBP1-RLuc splicing reporter activation” value: 17.5 ± 1.9 for the first, 10.5 ± 5.2 for the second.

`CC(=O)Nc1ccc2nc(-c3ccc(OC(C)=O)cc3)sc2c1` and `CC(=O)c1cccc(Nc2nc(-c3ccc(O)c(O)c3)cs2)c1` are within error of each other in “XBP1-RLuc splicing reporter activation” value: 21.7 ± 1 for the first, 21.8 ± 1.3 for the second.

Going from `CCn1c(/C(C#N)=C/c2ccc(OC)cc2)nc2ccccc21` to `OCCNc1nc(Nc2ccc(Cl)cc2)nc2ccccc12`, the “XBP1-RLuc splicing reporter activation” value rises from -0.629 ± 1.8 to 32.6 ± 2.5.

Compared with `Nc1ccccc1NC(=O)c1ccc(C(=O)Nc2ccccc2N)cc1`, `O=C(Nc1ccccc1O)c1cc2ccccc2o1` is higher in “XBP1-RLuc splicing reporter activation” value: 4.04 ± 0.55 for the first, 7.88 ± 0.66 for the second.

`N#Cc1c(NC(=O)c2cnccn2)sc2c1CCCC2` and `C/C(=N\NC(=O)c1n[nH]c2c1CCCC2)c1ccc(Br)cc1` are within error of each other in “XBP1-RLuc splicing reporter activation” value: 2.98 ± 3.5 for the first, 2.87 ± 0.99 for the second.

Compared with `C=CCNC(=O)c1cc(-c2cccs2)on1`, `O=C(NCCc1ccccc1)c1cc(-c2cccs2)on1` is lower in “XBP1-RLuc splicing reporter activation” value: 7.78 ± 0.96 for the first, 5.58 ± 1 for the second.

`O=C(/C=C/c1ccccc1)Nc1ccc(Br)cn1` and `COc1ccccc1/C=C/C(=O)Nc1ccc(Cl)cn1` are within error of each other in “XBP1-RLuc splicing reporter activation” value: 0.069 ± 1.1 for the first, -1.93 ± 1.5 for the second.

Compared with `Nc1ccc2nc(-c3ccccn3)[nH]c2c1`, `Nc1ccc2nc(-c3cc(Cl)c(N)c(Cl)c3)[nH]c2c1` is lower in “XBP1-RLuc splicing reporter activation” value: 18.7 ± 1.1 for the first, 13.2 ± 1.2 for the second.

Compared with `O=c1[nH]c(/C=C2\C=Nc3ccccc32)c(O)n1-c1ccc(Cl)cc1`, `Cc1ccc(/C=N/NC(=O)c2cccc(Cl)c2)cc1` is lower in “XBP1-RLuc splicing reporter activation” value: 43.1 ± 3.6 for the first, 0.915 ± 0.53 for the second.

Compared with `c1ccc2cc(-c3cnnc(N4CCOCC4)n3)ccc2c1`, `Oc1ccc(-c2cn3ccccc3n2)cc1O` is higher in “XBP1-RLuc splicing reporter activation” value: 1.22 ± 0.96 for the first, 20.8 ± 2 for the second.

First: CN(c1ccccc1)S(=O)(=O)c1cccc(C(=O)NCCc2ccc(O)c(O)c2)c1
Second: COc1ccc(/C=C/c2ccc3cccc(OC(C)=O)c3n2)cc1OC(C)=O
The “XBP1-RLuc splicing reporter activation” value of the first is higher: 33.2 ± 0.95 for the first, 6.25 ± 0.81 for the second.

Going from `CCN1C(=O)/C(=C\c2ccc(O)cc2O)SC1=S` to `Cc1ccc(/C=C(\C#N)C(=O)Nc2cccc(Cl)c2)o1`, the “XBP1-RLuc splicing reporter activation” value falls from 13.6 ± 1.7 to 0.278 ± 1.4.

Going from `CCCCCCOc1ccc(/C(C)=N/NC2=NCCN2)cc1[N+](=O)[O-]` to `CCOc1ccc(/C=C(\C#N)c2[nH]nc(N)c2C#N)cc1OCC`, the “XBP1-RLuc splicing reporter activation” value falls from 15 ± 0.76 to 7.63 ± 1.
